Data reported in article PMC5540273 (PLoS ONE, 2017).

system: ACVR1; settings: concentration: 1 μM, replicates: in singlicate; n = 1
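Note: KINOMEscan kinase panel screen.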

| Structure (SMILES) | %Inh |
| --- | --- |
| Nc1n[nH]c2ncc(-c3ccccc3)cc12 [SB-517081] | 8% |
| COc1cc(Nc2nccc(N3CCC(NC(=O)C4COc5ccccc5O4)C3)n2)cc(OC)c1OC (stereo not drawn) [GSK1379761] | 20% |
| COc1cc2ncn(-c3cc(OCCCc4ccccc4)c(C(N)=O)s3)c2cc1OC [GSK205189] | 0% |
| CCC(=O)c1c(-c2ccccc2)c2cc(Cl)ccc2c(=O)n1Cc1cc(C(=O)NC2CC2)n(C)n1 | 0% |
| C[C@@H]1CC[C@H](C(=O)NC2CCCCC2)CN1c1cc(-c2ccc3c(N)n[nH]c3c2)nc(N)n1 [GSK2291363] | 0% |
| CCc1ccc(-c2ccc3c(c2)-c2nn(C)cc2S(=O)(=O)N3C)cc1 | 0% |
| Cc1nnc(-c2ccc(C)c(-c3ccc(C(=O)O)cc3)c2)o1 [GW608005] | 4% |
| COc1cc(OC)cc(-c2cc3cnc(N)nc3nc2NC(=O)NC(C)(C)C)c1 | 0% |
| COC(=O)c1c(-c2ccccc2)c2cc(Br)ccc2c(=O)n1Cc1ccc(S(C)(=O)=O)cc1 | 15% |
| Cl.NS(=O)(=O)c1cccc(Nc2cc(-c3ccc(F)cc3)n[nH]2)c1 [GW824645] | 0% |
| CCC(=O)c1c(-c2ccccc2)c2cc(Cl)ccc2c(=O)n1Cc1cc(S(C)(=O)=O)n(CC(N)=O)n1 | 0% |
| COc1cc2nccc(Nc3ccc(OCc4ccc(NC(C)=O)cc4)cc3)c2cc1OC.Cl [GW440135] | 25% |
| COc1cccc(C2=C(Nc3cccc(C(=O)O)c3)C(=O)NC2=O)c1 [SB-390770] | 15% |
| CN1C(=O)C(Nc2cc(Cl)c(O)c(Cl)c2)=C(c2ccc(Cl)cc2)C1=O [SB-404321] | 0% |
| O=C(Nc1n[nH]c2cc(-c3ccccc3F)ccc12)C1CC1 [SB-733371] | 32% |
| COc1cc2nccc(Nc3cccc(Oc4ccccc4)c3)c2cc1OC.Cl [GW284543] | 0% |
| COc1cc2ncn(-c3cc(OCc4ccncc4)c(C(N)=O)s3)c2cc1OC [GSK336313] | 9% |
| Cc1ccc(Oc2ccc(Nc3ncnc4cc[nH]c34)cc2C)cn1 | 2% |

| Structure (SMILES) | %Inh |
| --- | --- |
| COc1ccc(-n2cnc3c(N)ncnc32)cc1 [SKF-97236] | 7% |
| O=C(NCCNc1ccnc(Nc2ccc(F)cc2)n1)Nc1ccc2c(c1)OCO2 [GSK1379882] | 0% |
| COc1ccc(-c2cc3c(C)nc(N)nc3n([C@H]3CC[C@H](O)CC3)c2=O)cn1 | 0% |
| O=C(Nc1ccc2c(c1)OCO2)NC1CCN(c2ccnc(NCc3ccc(F)cc3)n2)CC1 [GSK1379859] | 0% |
| O=c1cc(N2CCOCC2)nc2n(Cc3ccc(F)c(Cl)c3)ccn12 [GSK2297099] | 0% |
| CCC(=O)c1c(-c2ccccc2)c2cc(Cl)ccc2c(=O)n1Cc1ccc(C(=O)O)cc1 | 11% |
| CCS(=O)c1ccc(-c2coc3ccc(-c4nnc(C)o4)cc23)cc1 (stereo not drawn) | 5% |
| CC(C)(C)c1ccc(C(=O)Nc2cn3cc(-c4ccccc4)ccc3n2)cc1 | 5% |
| Nc1nc(N)c2nc(-c3ccccc3)[nH]c2n1 [SKF-12778] | 6% |
| Cc1nc(N(C)[C@H]2CN(C(=O)CC#N)CC[C@H]2C)c2cc[nH]c2n1 | 8% |
| CCC(=O)c1c(-c2ccccc2)c2cc(Cl)ccc2c(=O)n1Cc1cc(S(C)(=O)=O)n(CCC(C)(C)O)n1 | 2% |
| CCn1c(-c2nonc2N)nc2ccccc21 [SB-693162/GW549034] | 0% |
| CCn1c(-c2ccoc2)nc2cnccc21 [SB-733887] | 15% |
| Cc1cccc(-c2cc(-c3c[nH]nc3-c3ccccn3)ccn2)c1 [GW679395] | 0% |
| Nc1ncnc2c1ncn2-c1cccc(F)c1 [SKF-97560] | 1% |
| CN1C(=O)C(Nc2ccccc2)=C(c2ccccc2)C1=O [SB-300079] | 0% |
| OCCCNc1nccc(-c2c(-c3cccc(C(F)(F)F)c3)nn3cc(C(F)(F)F)ccc23)n1 [GW630813] | 0% |
| COc1ccc(-c2cc3c(C)nc(N)nc3n([C@H]3CC[C@H](OCCO)CC3)c2=O)cn1 | 4% |
